# Dicer inh: human Dicer pre-microRNA cleavage inhibition; Q9UPY3; cat-ELCCA pre-miR-21 Dicer processing, chemiluminescence; active compounds read high; z-score at 25 µM; 47,000 tested, 6% active; in the data active = z-score above about 3, passing the limit was not always enough;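 also: plate controls were vehicle for no effect and no enzyme for full effect; higher signal means more uncleaved substrate so more Dicer inhibition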
# Active calls of the source: *. Shown is part of a subset that was picked to be rich in hits.
SMILES,Dicer inh
O=C(Nc1ccc2c(c1)OCCO2)c1cccc(C(=O)Nc2ccc3c(c2)OCCO3)n1,-0.09
CCCC1CC(CSc2nc3ccccc3[nH]2)OC1=O (stereo unspecified),-1.6
N/C(=N/OC(=O)Nc1ccc(Cl)cc1)c1csc([N+](=O)[O-])c1,5*
CC1C/C(=N\Nc2ccc(Br)cc2)c2cc(Cl)ccc2S1 (stereo unspecified),3.2*
O=C(NCc1ccc(C(F)(F)F)cc1)c1cc2ccc3ccccc3c2s1,2.8
CC(C)(C)c1ccc(Oc2ccc(NC(=O)Nc3csc4ccccc34)cn2)cc1,-1.4
Cc1ccc(O)c(C2=NN3C(C2)c2ccccc2OC3c2cccnc2)c1 (stereo unspecified),3
CCCCSCc1nc2c(c(=O)[nH]1)C1(CCCC1)Cc1ccccc1-2,0.7
N#CCCN1C(=O)C2(OCCO2)C2CCCCC21 (stereo unspecified),0.72
Cc1nc(-c2ccc(S(=O)(=O)N3CCCN(C(=O)OC(C)(C)C)CC3)s2)cs1,-1.2
CCC(C)OC(=O)C(C)Oc1ccc2c(=O)c(Oc3cccc(C)c3)coc2c1 (stereo unspecified),-1.1
Nc1ccc(O)c(-c2nc3ccccc3o2)c1,1.2
O=C1CC(c2cccc(Cl)c2)Cc2nc(N3CCc4ccccc43)ncc21 (stereo unspecified),-0.39
O=[N+]([O-])c1ccc(Sc2nnc(-c3cccc(Cl)c3)o2)nc1,0.64
CC1(C(=O)c2ccccc2)C2c3cc(Br)ccc3OC(=O)C21C(=O)NCc1ccccc1 (stereo unspecified),3.4*
O=[N+]([O-])c1ccc(N/N=C2\CCSc3ccc(Cl)cc32)cc1,0.41
CCOC(=O)C1=C(C)NC2=C(C(=O)c3ccccc32)C1c1ccc(OC)cc1 (stereo unspecified),3.3*
CCC(=O)N1N=C(c2ccco2)CC1c1cn(-c2ccccc2)nc1-c1cccs1 (stereo unspecified),-0.68
CS(=O)(=O)N1CCN(CC(O)Cn2c3ccccc3c3ccccc32)CC1 (stereo unspecified),1.4
COC(=O)c1csc(S(=O)(=O)NCc2ccc(S(N)(=O)=O)cc2)c1OC,0.51
C=CCN1C(=O)C2(/C(=C(/O)c3ccc(F)cc3)C(=O)C(=O)N2CCCN(C)C)c2ccccc21 (stereo unspecified),2.1
Cc1cc(Cl)ccc1NCN1C(=O)CCC1=O,5.2*
CC(C)(C)c1cc(=O)n2[nH]c(C(F)(F)F)c(-c3ccccc3)c2n1,1.9
CCCN1C(=O)C2(/C(=C(/O)c3ccc(Cl)cc3)C(=O)C(=O)N2CCN(C)C)c2ccccc21 (stereo unspecified),0.65
Cc1ccc(OCCSc2n[nH]c3nc4ccccc4n23)cc1,6.2*
SMILES,Dicer inh
CC(C)OC(=O)c1cc2ccccc2c(=O)s1,-0.39
COc1cc(C2SCc3cc(C)c(C)cc3CS2)ccc1O,1.1
CC(C)S(=O)(=O)c1csc(NC(=O)Nc2ccc(Cl)cc2)c1,19
Cc1ccc(S(=O)(=O)Nc2ccc3oc(=O)sc3c2)c(C)c1,1.1
Cn1c2ccc(Br)cc2c2cc(Br)cc(Br)c21,-0.48
CCCC(Nc1ncnc2ccccc12)C(=O)O (stereo unspecified),0.39
CCOC(=O)c1cnn(-c2ncnc3sc4c(c23)CCCC4)c1N,-1.3
Cc1cc(C)c(/C=N/Nc2ccc([N+](=O)[O-])cc2)[nH]1,2
Cc1cc2n(n1)C(c1ccccc1F)Nc1c(C)cccc1-2 (stereo unspecified),0.62
CC(C)c1cc(Br)c(NC(=O)NCCN2CCN(c3nccc(C(F)(F)F)n3)CC2)c(Br)c1,0.8
CCC(C)NC(=O)c1nn2c(c1Cl)NC(c1ccc(Br)cc1)CC2C(F)(F)F (stereo unspecified),-0.76
Cc1ccc(S(=O)(=O)NCCC2=CCCCC2)cc1,1.2
Cc1ccc(Nc2ncnc3ccccc23)cc1C,-0.99
CCC(C)OC(=O)C(C)Oc1ccc2c(=O)c(Oc3ccccc3Cl)coc2c1 (stereo unspecified),-0.01
COC(=O)C1=C(Nc2ccc(F)c(Cl)c2)CSC1,-1.7
S=C1CC(c2ccccc2)Sc2ccccc2N1 (stereo unspecified),0.9
Cc1ccc(-c2nnn(CC(=O)C(C)(C)C)n2)cc1Cl,0.26
CCOC(=O)C(NC(=O)Cc1ccccc1)(Nc1ccc(F)c(Cl)c1)C(F)(F)F (stereo unspecified),1.7
CCOC(=O)/C(=C(/C)Nc1ccc(F)cc1)C1CC(=O)N(c2ccccc2)C1=O (stereo unspecified),0.06
Cc1ccc(Sc2cc(N3CCOCC3)c(C)cc2[N+](=O)[O-])cc1,-1.2
Cc1c(C(=O)O)cc(-c2ccccc2)n1CCSCCO,-0.82
COCCOC(=O)C1=C(C)NC2=C(C(=O)CCC2)C1c1coc2ccccc2c1=O (stereo unspecified),4.8
CN(C)/C=N/C(=S)Nc1cccc(F)c1,-1.1
O=S(=O)(Nc1nc(SCc2ccc(Cl)cc2)n[nH]1)c1ccc(-c2ccccn2)s1,3.4*
CCOC(=O)N=Nc1c(O)[nH]c2ccc(F)cc12,-0.57
SMILES,Dicer inh
COC(=O)c1cc(NC(=O)c2ccc([N+](=O)[O-])o2)cc(C(=O)OC)c1,1.5
O=[N+]([O-])c1ccc(NCCCCCO)nc1,0.11
Clc1ccccc1CSc1nccc(-c2csc(-c3ccccc3)n2)n1,-0.09
CCn1c(SCC(=O)c2c[nH]c3ccccc23)nnc1-c1ccco1,3.4*
Cc1ccc(C2c3c(oc4ccccc4c3=O)C(=O)N2c2ccccn2)cc1 (stereo unspecified),0.91
Nc1n[nH]c(=O)c2cc(-c3ccc(Cl)cc3)[nH]c(=O)c12,-0.77
O=C(c1cccnc1)N(c1ccc2oc(=O)sc2c1)S(=O)(=O)c1ccc(Br)cc1,11*
CC(=O)C(C)(C)OC(=O)N1CCSCC1,0.4
CCOC(=O)C1(C(F)(F)F)N=C(N(CC)CC)Oc2c1c(C)nn2-c1ccccc1 (stereo unspecified),-0.63
S=C(Nc1ccccc1Cl)N1CCCc2ccccc21,3.8*
COC(=O)CSC1=C(C#N)C(=O)NC(c2ccc(O)cc2)S1 (stereo unspecified),0.33
CC(C)(C)OC(=O)NCCNC(=S)NC1CCCCC1,-0.62
Cc1cc(NC(=O)CSc2nnc3c4ccccc4n(C)c3n2)no1,2.5
Cn1cc(C2CC(=O)N(c3ccc(Br)cc3)C2=O)c2ccccc21 (stereo unspecified),0.86
O=c1c(=CNc2ccccc2)c(=O)c2cccc3cccc1c32,0.59
N#C/C(=C\NC1CCN(Cc2ccccc2)CC1)S(=O)(=O)c1ccc(Cl)cc1,-1.2
C#CC1(NC(=O)NC(=O)c2ccc(F)c(Cl)c2)CCCCC1,-0.74
CCN(CC)CCn1c(NCc2ccccc2O)nc2ccccc21,6.1*
COc1ccc(-c2nc3n(n2)C(=O)CC(c2cccc4ccccc24)S3)cc1 (stereo unspecified),4.2*
CCOc1nc2c(c(-c3ccc(F)cc3)c1C#N)Cc1ccccc1-2,0.45
Cc1ccc(S(=O)(=O)N2CCC(C(N)=O)(N3CCCCC3)CC2)cc1,-0.71
Cc1ccc(C2C3=C(CCCC3=O)Nc3[nH]n(-c4ccccc4)c(=O)c32)cc1 (stereo unspecified),-1.5
COC(=O)c1c(N)c(C#N)c2n1CCC2,-1.7
Cc1ccc2c(c1)C(O)(CC(=O)c1ccc(Cl)cc1)C(=O)N2 (stereo unspecified),-0.18
Cc1ccc(C(=O)O)cc1N1C(=O)CCC1=O,4.7*
CCOC(=O)c1c(N/N=C\c2c(Cl)cccc2Cl)n[nH]c1C,-2.3
Cc1ccc(S(=O)(=O)Oc2c(Cl)cc(C(C)(C)C)cc2Br)cc1,-1.1

# High-throughput results as filed in PubChem.
